# KCNQ2 pot: KCNQ2 (rat) channel potentiation; O88943; CHO-K1 KCNQ2, FluxOR thallium flux fluorescence; hits give high values; B-score at 10 µM; hit rate 0.54% among 310,000; AID 2239;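 active means fluorescence ratio B-score at least 3 SD of library B-scores, with initial fluorescence B-score within 3 of them, cut at about 5.3 in these data; same plate scores as AID 2156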;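 further: B-score of peak minus minimum over baseline fluorescence ratio after K+ and Tl+ stimulus; positive B-score means potentiation of KCNQ2 with more thallium influx and brighter signal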
# KCNQ2 block: KCNQ2 (rat) channel inhibition; B-score at 10 µM; AID 2156; O88943; hit rate 1.1% among 310,000; CHO-K1 KCNQ2, FluxOR thallium flux, 20 min; hits give low values;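 active means fluorescence ratio B-score at most minus 3 library SDs, with starting brightness B-score within 2 library SDs, cut at about -5.5 in these data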
# Kir21 confirm: confirmation of mouse Kir2.1 potassium channel inhibitors. Tl flux remaining, % of negative control (hits give low values), % at 10 µM. AID 2032. shares compounds with KCNQ2 pot. Kir2.1-expressing cells, FluxOR thallium flux fluorescence; hits give low values. hit rate 41% among 2,300;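 active means Primary-screen hit whose thallium flux fell at least 3 control SD below untreated wells in both duplicates, with normal baseline fluorescence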
# Target sequence (P35561 whole entry, looked up): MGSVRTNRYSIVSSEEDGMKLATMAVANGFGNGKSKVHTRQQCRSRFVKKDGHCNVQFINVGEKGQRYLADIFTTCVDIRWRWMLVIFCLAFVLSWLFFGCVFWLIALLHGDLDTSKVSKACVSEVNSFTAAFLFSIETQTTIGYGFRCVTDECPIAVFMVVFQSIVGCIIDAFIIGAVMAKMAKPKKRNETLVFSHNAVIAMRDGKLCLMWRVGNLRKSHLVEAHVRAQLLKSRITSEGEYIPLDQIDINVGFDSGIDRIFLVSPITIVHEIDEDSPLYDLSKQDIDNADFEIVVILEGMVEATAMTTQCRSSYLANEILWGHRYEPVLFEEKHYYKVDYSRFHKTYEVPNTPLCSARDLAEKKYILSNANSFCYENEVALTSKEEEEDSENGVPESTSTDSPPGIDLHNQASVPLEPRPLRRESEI
# HEK293 Tl flux: parental HEK293 activity in Kir2.1 inhibitor counter-screen; shares compounds with KCNQ2 pot; parental HEK293 cells, FluxOR thallium flux fluorescence; 0% = unstimulated blank wells; FluxOR signal as % of negative control (100 = no effect), % at 10 µM; hit rate 19% among 2,300; AID 2105;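 active means dye signal at least 3 control SD above or below untreated wells in both duplicates, raw fluorescence within 3, either direction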;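 further: percent is based on the flux ratio of peak minus minimum fluorescence over baseline F0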
# CHO-K1 Tl ctr: alters thallium flux in parental CHO-K1 cells, KCNQ2 counter-screen | FluxOR thallium flux fluorescence; zero = vehicle mean+3SD, 100% = vehicle-minus-blank window | shares compounds with KCNQ2 pot | activity increase over 3SD of controls, % at 10 µM | AID 2282 | hit rate 43% among 1,200;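 active means signal rise of at least 3 SD above the untreated control mean, in both duplicate wells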;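 further: counter screen of KCNQ2 potentiator hits so any rise reflects channel-independent effects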
# KCNQ1 sel pot: selectivity of KCNQ2 potentiators: effect on human KCNQ1 | hit rate 28% among 1,200 | activation over 3SD threshold, % at 10 µM | shares compounds with KCNQ2 pot | CHO KCNQ1 stable, FluxOR thallium flux fluorescence; beyond 3SD, as % of vehicle-control signal;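 active means fluorescence ratio rise of at least 3 SD of vehicle wells above their mean, in both replicate wells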
# KCNQ2 pot confirm: confirmation of rat KCNQ2 potassium channel potentiators; shares compounds with KCNQ2 pot; CHO-KCNQ2 cells, FluxOR thallium flux fluorescence; potentiation, less the hit threshold, % at 10 µM; hit rate 68% among 1,200; AID 2287;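 active means fluorescence ratio rising 3 SD or more over the vehicle control mean in both replicates, plus primary screen hit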;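 further: peak minus minimum thallium fluorescence divided by baseline after K/Tl stimulus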
# Kir21 spec: selectivity of KCNQ2 potentiators: effect on mouse Kir2.1; shares compounds with KCNQ2 pot; HEK293 Kir2.1, FluxOR thallium flux fluorescence; activity over 3SD threshold, % at 10 µM; hit rate 2% among 1,200; AID 2345;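 active means fluorescence ratio rise of at least 3 SD above the vehicle-control mean, seen in both replicates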
# KCNQ2 W236L pot: potentiates the retigabine-insensitive rat KCNQ2 W236L mutant channel; shares compounds with KCNQ2 pot; CHO KCNQ2-W236L, automated patch clamp current; current increase over 3SD of negative controls (%), hits give high values, % at 25 µM; hit rate 10% among 940;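 active means current increase at least 3 SD of the untreated controls above them in both duplicate recordings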
# Hits are given with their value; i = inactive; nt = no result shown. Sampled rows, rich in hits. Any-hit rate of the full collection: about 1.6%.
SMILES,KCNQ2 pot,KCNQ2 block,Kir21 confirm,HEK293 Tl flux,others
CON(C)S(=O)(=O)c1cccc(C(=O)Oc2ccc(N(C)S(=O)(=O)c3ccccc3)cc2)c1,i,i,nt,nt,
COc1cc(F)ccc1S(=O)(=O)n1c(C)nc2ccccc21,nt,i,52%,i,
Cc1c(C(=O)NC2CCN(Cc3ccccc3)C2)oc2c(Cl)cccc12 (stereo not drawn),nt,i,i,i,
Cc1cccc(C)c1NC(=O)c1ccc(-n2cnnn2)cc1,13,i,i,i,CHO-K1 Tl ctr=i;KCNQ1 sel pot=i;KCNQ2 pot confirm=i;Kir21 spec=i
Cc1cc(C(=O)OCC(=O)Nc2ccccc2)c(C)o1,i,i,nt,nt,
CC1(C)CC(=O)C2=C(C1)OC(N)=C(C#N)C2c1cc2c(cc1[N+](=O)[O-])OCO2 (stereo not drawn),nt,i,nt,nt,
C=C(C)COc1ccc(-c2nc(N)nc(C)c2-c2ccc(OC)cc2)c(O)c1,nt,i,nt,nt,
CCN1CCN(C(=O)c2cnn3c(C(F)F)cc(-c4ccc(C)cc4)nc23)CC1,i,i,nt,nt,
CSc1nc2sc3c(c2c(=S)[nH]1)CC(C)(C)OC3,14.6,i,i,401.0%,CHO-K1 Tl ctr=i;KCNQ1 sel pot=i;KCNQ2 pot confirm=81.7;Kir21 spec=i;KCNQ2 W236L pot=i
CCc1ccc(O)c(N=Cc2cccc(C)c2O)c1,7.5,i,i,i,CHO-K1 Tl ctr=i;KCNQ1 sel pot=i;KCNQ2 pot confirm=17;Kir21 spec=i;KCNQ2 W236L pot=i
Cc1ccc(NC(=O)CCNC(=O)c2ccc(Br)cc2)cc1S(=O)(=O)N1CCCCCC1,nt,i,nt,nt,
CCC(C)c1ccc(NC(=O)C2CC3CCC2C3)cc1 (stereo not drawn),26.1,i,i,i,CHO-K1 Tl ctr=7.5;KCNQ1 sel pot=i;KCNQ2 pot confirm=105.0;Kir21 spec=i;KCNQ2 W236L pot=i
O=C(CCN1N=C(c2ccccc2)CCC1=O)NCC1CCCO1 (stereo not drawn),i,i,nt,nt,
CCSc1nnc(NC(=O)c2nc(S(=O)(=O)Cc3ccc(F)cc3)ncc2Cl)s1,10,i,nt,nt,CHO-K1 Tl ctr=i;KCNQ1 sel pot=i;KCNQ2 pot confirm=49;Kir21 spec=i;KCNQ2 W236L pot=11%
COc1ccc(OC)c(CCNC(=O)Cn2nc(C)c3c(C)n(-c4ccccc4)nc3c2=O)c1,i,i,nt,nt,
NNc1nc2c(F)cccc2s1,nt,i,nt,nt,
Cc1ccc(S(=O)(=O)N2CCCOC2CNC(=O)C(=O)NCc2cccs2)cc1 (stereo not drawn),i,i,nt,nt,
COc1cccc(NC(=O)c2csc3c2CCCC3)c1,8,i,i,i,CHO-K1 Tl ctr=i;KCNQ1 sel pot=i;KCNQ2 pot confirm=1.2;Kir21 spec=i;KCNQ2 W236L pot=i
COc1cc(NC(=O)c2ccc([N+](=O)[O-])cc2)c(OC)cc1NC(=O)CC(C)C,i,i,nt,nt,
COc1ccccc1N(Cc1ccccc1)S(=O)(=O)c1cccc(C(=O)Nc2ccccn2)c1,nt,i,nt,nt,
Cc1ccc(NC(=O)c2ccc(Cn3cc(Cl)cn3)o2)c(C)c1,nt,i,26%,i,
CCOc1cc(N2CCOCC2)c(OCC)cc1NC(=O)Cc1cccc2ccccc12,8.23,i,i,i,CHO-K1 Tl ctr=2.4;KCNQ1 sel pot=25.9;KCNQ2 pot confirm=9.3;Kir21 spec=i;KCNQ2 W236L pot=i
CCOc1cc(CNCCO)cc(Br)c1OCc1ccccc1,nt,i,i,i,
CCn1nc(C(=O)OCc2c(C)noc2C)c2ccccc2c1=O,8.4,i,i,i,CHO-K1 Tl ctr=77.2;KCNQ1 sel pot=i;KCNQ2 pot confirm=i;Kir21 spec=i
O=C(COC(=O)CNC(=O)c1ccc(Cl)cc1Cl)NCc1ccco1,i,i,nt,nt,
SMILES,KCNQ2 pot,KCNQ2 block,Kir21 confirm,HEK293 Tl flux,others
COc1ccccc1N1CCN(C(=O)c2cc3c(s2)-c2ccccc2OC3)CC1,nt,i,nt,nt,
CC(=C/c1ccccc1)/C=N/Nc1nc(N2CCCCC2)nc(N2CCCCC2)n1,nt,i,nt,nt,
CC(C)CN(C(=O)COC(=O)Cc1n[nH]c(=O)c2ccccc12)C1CCS(=O)(=O)C1 (stereo not drawn),nt,i,nt,nt,
COc1cc(C2NC(=O)CCC2[N+](=O)[O-])c(OC)cc1Br (stereo not drawn),i,i,nt,nt,
CCOc1ccc(-n2nnnc2SCC(=O)Nc2cccc(O)c2)cc1,i,i,nt,nt,
C=CCNC(=O)COc1c(C)ccc(C)c1C,nt,i,nt,nt,
COc1ccc(NC(=O)c2cc(S(=O)(=O)N3CCCCC3)c[nH]2)cc1Cl,i,i,nt,nt,
Cc1cccc(S(=O)(=O)Nc2ccc(-n3c(C)nc4ccccc4c3=O)cc2)c1,nt,i,nt,nt,
CCCCCCCCn1c2c(c(=N)c3ccccc31)CCC2,i,-5.7,14%,i,

# From PubChem BioAssay
